Data from ChEMBL document CHEMBL1201862, “PubChem BioAssay data set” (2004).
The whole screen tested about 400,000 compounds, of which about 2,100 (0.53%) were called active. Roughly 14% stayed inconclusive and do not appear here. How the calls were made is not given here. What follows is part of a selection rich in actives, with near analogues and random picks from the rest.

target: Ataxin-2 (Homo sapiens) (UniProt Q99700); assay: qHTS for Inhibitors of ATXN expression.; assay type: functional
Sequence (Q99700 whole entry): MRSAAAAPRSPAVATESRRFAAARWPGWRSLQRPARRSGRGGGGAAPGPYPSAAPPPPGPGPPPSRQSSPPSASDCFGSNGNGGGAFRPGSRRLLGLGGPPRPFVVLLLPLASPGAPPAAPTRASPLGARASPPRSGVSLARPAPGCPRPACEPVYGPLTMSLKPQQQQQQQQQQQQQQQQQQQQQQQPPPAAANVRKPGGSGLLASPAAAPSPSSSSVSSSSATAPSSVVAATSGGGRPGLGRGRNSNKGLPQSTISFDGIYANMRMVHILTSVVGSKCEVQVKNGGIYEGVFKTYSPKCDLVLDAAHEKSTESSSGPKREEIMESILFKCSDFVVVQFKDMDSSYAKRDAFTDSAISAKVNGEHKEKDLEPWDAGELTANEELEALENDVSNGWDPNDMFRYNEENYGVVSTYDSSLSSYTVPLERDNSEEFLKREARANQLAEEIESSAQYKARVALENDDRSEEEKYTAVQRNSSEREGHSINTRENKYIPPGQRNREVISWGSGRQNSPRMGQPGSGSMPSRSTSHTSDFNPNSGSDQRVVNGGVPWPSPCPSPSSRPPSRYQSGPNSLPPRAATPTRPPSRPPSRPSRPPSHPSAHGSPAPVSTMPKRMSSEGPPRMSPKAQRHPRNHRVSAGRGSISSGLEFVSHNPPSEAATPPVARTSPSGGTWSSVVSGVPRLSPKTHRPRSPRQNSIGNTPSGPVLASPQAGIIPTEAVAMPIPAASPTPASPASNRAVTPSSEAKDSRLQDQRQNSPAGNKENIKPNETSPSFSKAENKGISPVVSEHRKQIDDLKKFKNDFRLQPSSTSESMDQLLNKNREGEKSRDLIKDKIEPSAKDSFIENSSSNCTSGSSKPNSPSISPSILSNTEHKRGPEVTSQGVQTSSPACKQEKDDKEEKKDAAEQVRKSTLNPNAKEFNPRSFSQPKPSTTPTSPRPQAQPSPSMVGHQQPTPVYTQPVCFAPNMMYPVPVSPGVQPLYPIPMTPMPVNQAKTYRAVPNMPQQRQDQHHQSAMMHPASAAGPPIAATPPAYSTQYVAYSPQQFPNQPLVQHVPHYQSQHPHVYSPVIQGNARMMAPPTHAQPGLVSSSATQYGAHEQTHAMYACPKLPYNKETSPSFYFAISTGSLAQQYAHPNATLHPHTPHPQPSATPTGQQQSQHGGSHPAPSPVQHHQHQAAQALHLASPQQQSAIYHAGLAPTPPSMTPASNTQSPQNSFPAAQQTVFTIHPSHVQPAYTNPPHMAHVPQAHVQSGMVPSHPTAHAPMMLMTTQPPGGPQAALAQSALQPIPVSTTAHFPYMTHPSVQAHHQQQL

Compound	Potency
CN(C)C=O.CN(C)c1ccc(/C=C/c2nc3ccccc3c(=O)n2-c2ccc(C(=O)O)cc2)cc1	inactive
Cc1nc2sc(C(=O)c3ccccc3)c(N)c2c(C)c1C	inactive
O=CNc1ccc2c3c(cccc13)-c1ccccc1-2	inactive
O=C(NCCCN1CCCC1=O)C1CCN(S(=O)(=O)c2ccccc2)CC1	inactive
COc1ccccc1CNCC(O)Cn1c2ccccc2c2ccccc21 (stereo not given)	22.4 µM (active)
CCOc1cc(CNC(C)(C)CO)cc(Br)c1OCc1ccc(Cl)cc1Cl	39.8 µM (active)
C=CCn1c(=O)[nH]c2nc3cc(/N=C/N(C)C)c(C)cc3nc2c1=O	inactive
N#Cc1c(-c2ccc(Cl)cc2)c2c([nH]c1=O)-c1ccccc1OC2	inactive
CCOc1cc(NC(=O)c2ccccn2)c(OCC)cc1NC(=O)c1ccc(OC)cc1	inactive
CCOc1ccc(-c2cn3c(n2)sc2cc(C(=O)NCCCN4CCCCCC4)ccc23)cc1	22.4 µM (active)
COC(=O)Cc1c(C(=O)OC)nnn1-c1cccc(C(F)(F)F)c1	inactive
Cc1ccc(C)c(-n2c(N)c(C#N)c3nc4ccccc4nc32)c1	inactive
CN(NC(=O)COc1ccccc1)C1=NS(=O)(=O)c2ccccc21	inactive
CCCCCCc1cc2cc(S(=O)(=O)c3ccc(F)c(Cl)c3)c(=O)oc2cc1O	inactive
C=CCN1C(=O)/C(=C/c2ccc(OC(C)=O)c(OCC)c2[N+](=O)[O-])SC1=S	31.6 µM (active)
N#C/C(=C\c1c(Oc2ccc(Cl)cc2)nc2ccccn2c1=O)C(=O)NC1CCS(=O)(=O)C1 (stereo not given)	inactive
Cc1ccccc1NC(=O)c1ccc(N(Cc2ccccc2)S(C)(=O)=O)cc1	35.5 µM (active)
COCCCNC(=O)c1ccc2c3c(onc13)-c1ccccc1C2=O	29.9 µM (active)
O=C(Nc1ccc(F)cc1)c1cccc2ccccc12	inactive
O=C(CC1CCCCC1)NCc1nc(-c2ccccc2)no1	inactive
O=c1cc(CN2CCN(S(=O)(=O)c3cccc(Cl)c3)CC2)c2ccc(O)cc2o1	inactive
NC(=O)c1c(NC(=O)c2ccc(S(=O)(=O)N3CCOCC3)cc2)sc2c1CCCCC2	inactive
C=CCN1c2ccccc2Sc2cnccc21	inactive
COc1ccc(S(=O)(=O)N2CCOCC2)cc1NC(=O)COC(=O)c1oc2ccccc2c1C	inactive
Cc1ccccc1Nc1cccc2nonc12	inactive

Compound	Potency
COC(=O)Cc1c(C)c2ccc3c(c2oc1=O)CN(Cc1ccc(Cl)cc1)CO3	inactive
CC(=O)c1ccc(/N=c2\scc(C)n2C(C)C)cc1	inactive
COC(=O)Cc1c(C)c2cc3c(c(C)c2oc1=O)OCN(CCc1ccc(OC)cc1)C3	inactive
O=c1c(Cl)c(Cl)cnn1Cc1ccc(F)cc1	39.8 µM (active)
CN1CCN(CC/C=C2/c3ccccc3Sc3ccc(S(=O)(=O)N(C)C)cc32)CC1	35.5 µM (active)
CCOC(=O)c1c(CSC(=N)N)n(C)c2cc(Br)c(OC(C)=O)cc12	35.5 µM (active)
CC(=O)Nc1ccc(NC(=O)C(C)OC(=O)CCSc2ccccc2Cl)cc1 (stereo not given)	inactive
CC(C)C[C@H]1CN([C@@H](CC(C)C)CN2CCC[C@H]2CN2C(=O)C(=O)NC[C@@H]2Cc2ccc(O)cc2)C(=O)C(=O)N1CC1CCCCCC1	35.5 µM (active)
CCc1cccc(CC)c1N1C(=O)C2=C(SCCCS2)C1=O	inactive
Cn1c(=S)n(C)c2ccccc21	inactive
CC(=O)Nc1ccc(/C(C)=N/Nc2nc(N3CCOCC3)nc(N3CCOCC3)n2)cc1	inactive
O=C(Nc1cc(Cl)ccc1O)C1CC(c2ccccc2O)=NO1 (stereo not given)	inactive
C=CCNC(=S)N/N=C/c1ccc(-c2ccc(OC)cc2)o1	inactive
COc1ccc(N2C3=C(C(=O)CC(C)(C)C3)C(c3cnn(C)c3)C3=C2CC(C)(C)CC3=O)cc1	inactive
CC1=C(C(=O)c2ccccc2)C(c2ccc(O)cc2)NC(S)=N1 (stereo not given)	inactive
Cc1nc(NC(=O)CSc2nnc(C3CC3)n2C)sc1C	inactive
O=C(CCN1CCCC1Cc1ccccc1)c1ccc2c(c1)OCCO2 (stereo not given)	31.6 µM (active)
COc1ccc(/C=N/N(C)C2=NS(=O)(=O)c3ccccc32)cc1	inactive
Cc1ccc(NC(=O)NN2CCOCC2)cc1	inactive
CC1=C(C(=O)NCCCOC(C)C)C2(CCC(C)CC2)OC1=O (stereo not given)	inactive
COc1ccccc1/N=C/c1c(C)c(C#N)c2nc3ccccc3n2c1O	inactive
O=c1oc2c(CN3CCN(CCO)CC3)c(O)ccc2cc1-c1ccccn1	inactive
Oc1ccc(N=Nc2ccc3c(c2)OCCO3)c2ncccc12	15.8 µM (active)
O=C(Nc1nnc(-c2ccc3c(c2)CCCC3)o1)c1ccccc1	39.8 µM (active)
O=C(CSc1nnc(-c2ccccc2F)n1C1CC1)Nc1ccc2[nH]c(O)nc2c1	inactive

Compound	Potency
CCOC(=O)/C(=C/c1ccc(N2CCC(c3ccccc3)=N2)cc1)C(C)=O	inactive
CC(C)C[C@H](NC(=O)c1[nH]cnc1C(=O)N[C@@H](C)c1ccccc1)C(=O)OCc1ccccc1	35.5 µM (active)
O=C(CN(C(=O)CCC(=O)Nc1nccs1)c1ccccc1F)NCc1ccc(F)cc1	inactive
NNC(=O)c1cc2c(ccc3ccccc32)o1	inactive
O=C(Cn1c2ccccc2c(=O)c2ccccc21)N/N=C/c1ccc(N2CCCC2)c([N+](=O)[O-])c1	39.8 µM (active)
O=[N+]([O-])c1ccc(-c2cn3nc(-c4ccccc4)c(-c4ccccc4)nc3n2)cc1	inactive
OC(CNc1ccnc2cc(Cl)ccc12)CNC1CCCCC1 (stereo not given)	39.8 µM (active)
COC(=O)Cc1c(C)c2cc3c(c(C)c2oc1=O)OCN(CCc1ccc(F)cc1)C3	inactive
COc1ccc(NC(=O)N(C)C[C@H]2Oc3c(NC(=O)c4nc5ccccc5s4)cccc3C(=O)N([C@@H](C)CO)C[C@H]2C)cc1	39.8 µM (active)
CN1C2=CC=CC=CC2=[N+](C)C12C=CC(=[N+]([O-])[O-])C=C2[N+](=O)[O-] (stereo not given)	20 µM (active)
CCCCCc1c2c(cc(O)c1C(=O)O)OC(=O)c1c(cc(OC)cc1C(=O)CCCC)O2	21.2 µM (active)
COc1cccc(N2C(=O)C3CCCN3C2=S)c1 (stereo not given)	inactive
CCN(CC)CCCNc1cc(C(F)(F)F)c(C#N)c2nc3ccccc3n12	inactive
COc1ccc(CCn2c(=S)[nH]c3cc(C(=O)NCc4ccco4)ccc3c2=O)cc1OC	28.2 µM (active)
COc1ccc(-c2cc3ccc(O)c(CN4CCCC(C)C4)c3oc2=O)cc1OC (stereo not given)	inactive
Cc1ccc(CNC(=O)CS(=O)(=O)Cc2nc(-c3ccccc3F)oc2C)cc1	inactive
COc1cc(/C=C(\C#N)c2nc3cc(C)ccc3[nH]2)ccc1OC(C)C	inactive
COc1cc(/C=C2\C(=N)N3N=C(S(C)(=O)=O)SC3=NC2=O)ccc1OCCOc1ccccc1C	inactive
Cc1cccc(Cl)c1OCCCn1ccnc1	inactive
CC[n+]1c(/C=C/C=C/N(C(C)=O)c2ccccc2)sc2ccccc21	35.5 µM (active)
Cc1nc(SCC(=O)Nc2nc3ccccc3s2)c(C#N)c(C)c1C	inactive
CCOCCCn1c(=N)c(C(=O)NCC2CCCO2)cc2c(=O)n3cc(C)ccc3nc21 (stereo not given)	inactive
CCCc1nn(-c2ccc([N+](=O)[O-])cc2)c(O)c1/C=N/CCCn1ccnc1	inactive
N=c1c(C(=O)NCC2CCCO2)cc2c(=O)n3ccccc3nc2n1Cc1ccc(F)cc1 (stereo not given)	inactive
CN(Cc1ccon1)C(=O)CC1C(=O)NCCN1CC(C)(C)C (stereo not given)	inactive

Compound	Potency
Cc1ccc(S(=O)(=O)/N=c2\ccc(Cl)cn2C(F)F)cc1	inactive
CCN(CC)C(=O)c1sc2nc(-c3ccccc3)ccc2c1N	inactive
COc1ccccc1Cc1c(-c2ccc(OC)c(OC)c2)nc2c3ccccc3ccn12	39.8 µM (active)
C=CCN1CCN(C(=O)CSc2ccccc2)CC1	inactive
COc1cc(OC)cc(OC(=O)c2cccc(S(=O)(=O)N3CCN(C)CC3)c2)c1	inactive
CCN(Cc1ccncc1)C(=S)Nc1ccccc1C	inactive
O=C(NC1=NCCS1)c1cc(-c2ccc(-c3ccccc3)cc2)nc2ccccc12	inactive
COc1ccc(C(=O)/C=C/Sc2nc3ccccc3o2)cc1	39.8 µM (active)
Cc1cc(/C=C2\C(=N)N3N=C(c4ccco4)SC3=NC2=O)c(C)n1Cc1ccccc1	inactive
Cc1ccc(OCCCC(=O)ON=C(N)c2ccccc2C)cc1	inactive
C=CCN1C(=O)/C(=C/c2ccc(OC)cc2)S/C1=N/c1nccs1	inactive
Cc1nc2ccc(S(=O)(=O)Nc3ccc(-c4nc5cccnc5s4)cc3)cc2s1	inactive
O=[N+]([O-])c1ccc(CSc2ncnc3ccccc23)cc1	inactive
CCC(C)n1c(=N)c(C(=O)NC2CCCC2)cc2c(=O)n3ccccc3nc21 (stereo not given)	inactive
Cc1nn(CCN)c(C)c1Cl	inactive
CC1C/C(=C\c2cccnc2)C(=O)/C(=C/c2cccnc2)C1 (stereo not given)	11.2 µM (active)
Nc1ccc2nc(-c3ccccc3)c(-c3ccccc3)nc2c1	inactive
COCCN(C(=O)Cc1cccs1)C(C(=O)NCc1ccc(OC)cc1)c1ccc(C(C)C)cc1 (stereo not given)	39.8 µM (active)
COc1ccc(NC(=O)N(C)[C@H]2C[C@H]3c4[nH]c5ccc(-c6ccc(OC)cc6)cc5c4CCN3C[C@H]2[C@H](C)O)cc1	25.1 µM (active)
CC(C)=CCc1c(-c2ccc(O)cc2O)oc2cc3c(c(O)c2c1=O)C=CC(C)(C)O3	39.8 µM (active)
Cc1ccc(-c2[nH]ncc2/C=N/n2c(COc3ccccc3C)nc3ccccc3c2=O)cc1	15.8 µM (active)
CC(=O)c1c(C)[nH]c(C(=O)Nc2ccc(N3CCCCCC3)cc2)c1C	inactive
CCCCCc1c(-c2ccccc2OC)ncn1CCc1ccccc1OC	31.6 µM (active)
N#C/C(=C\c1ccccc1C(=O)O)c1nc2ccccc2[nH]1	inactive
CCN1C(=O)[C@@H]2Cc3c([nH]c4ccccc34)C(c3ccc(OC)cc3)N2C1=S (stereo not given in full)	inactive
